# Results reported in ChEMBL document CHEMBL1961873, “Compounds: GSK PKIS; Assays: Nanosyn kinase panel” (2012).
# Where “and” joins values, the source holds several entries; their conditions need not be identical. Equal values may be shown once.
# Assays:
# [1] = molecular target: Serine/threonine-protein kinase 26 (Homo sapiens) (UniProt Q9P289); settings: at 1 µM;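 note: mean inhibition of MST4 kinase activity, reported from the GSK PKIS inhibitor-set screening panel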
# [2] = molecular target: Serine/threonine-protein kinase PAK 1 (Homo sapiens) (UniProt Q13153); settings: at 0.1 µM
# [3] = molecular target: Serine/threonine-protein kinase PAK 1 (Homo sapiens) (UniProt Q13153); settings: at 1 µM
# [4] = molecular target: Serine/threonine-protein kinase PAK 2 (Homo sapiens) (UniProt Q13177); settings: at 0.1 µM
# [5] = molecular target: Serine/threonine-protein kinase PAK 2 (Homo sapiens) (UniProt Q13177); settings: at 1 µM
# [6] = molecular target: Serine/threonine-protein kinase PAK 3 (Homo sapiens) (UniProt O75914); settings: at 0.1 µM
# [7] = molecular target: Serine/threonine-protein kinase PAK 3 (Homo sapiens) (UniProt O75914); settings: at 1 µM
# [8] = molecular target: Serine/threonine-protein kinase PAK 5 (Homo sapiens) (UniProt Q9P286); settings: at 0.1 µM
# [9] = molecular target: Serine/threonine-protein kinase PAK 5 (Homo sapiens) (UniProt Q9P286); settings: at 1 µM
# [10] = molecular target: Serine/threonine-protein kinase PAK 6 (Homo sapiens) (UniProt Q9NQU5); settings: at 0.1 µM
# [11] = molecular target: Serine/threonine-protein kinase PAK 6 (Homo sapiens) (UniProt Q9NQU5); settings: at 1 µM
# [12] = system: Tyrosine-protein kinase ABL1 (Homo sapiens), P00519 [E255K]; settings: at 0.1 µM
# [13] = system: Tyrosine-protein kinase ABL1 (Homo sapiens), P00519 [E255K]; settings: at 1 µM
# [14] = system: Tyrosine-protein kinase ABL1 (Homo sapiens), P00519 [H396P]; settings: at 0.1 µM
# [15] = system: Tyrosine-protein kinase ABL1 (Homo sapiens), P00519 [H396P]; settings: at 1 µM
# [16] = system: Tyrosine-protein kinase ABL1 (Homo sapiens), P00519 [M351T]; settings: at 0.1 µM
# [17] = system: Tyrosine-protein kinase ABL1 (Homo sapiens), P00519 [M351T]; settings: at 1 µM
# [18] = system: Tyrosine-protein kinase ABL1 (Homo sapiens), P00519 [Q252H]; settings: at 0.1 µM
# [19] = system: Tyrosine-protein kinase ABL1 (Homo sapiens), P00519 [Q252H]; settings: at 1 µM
# [20] = system: Tyrosine-protein kinase ABL1 (Homo sapiens), P00519 [T315I]; settings: at 0.1 µM
# Chain of Serine/threonine-protein kinase PAK 5 (Homo sapiens) (Q9P286 whole entry, looked up): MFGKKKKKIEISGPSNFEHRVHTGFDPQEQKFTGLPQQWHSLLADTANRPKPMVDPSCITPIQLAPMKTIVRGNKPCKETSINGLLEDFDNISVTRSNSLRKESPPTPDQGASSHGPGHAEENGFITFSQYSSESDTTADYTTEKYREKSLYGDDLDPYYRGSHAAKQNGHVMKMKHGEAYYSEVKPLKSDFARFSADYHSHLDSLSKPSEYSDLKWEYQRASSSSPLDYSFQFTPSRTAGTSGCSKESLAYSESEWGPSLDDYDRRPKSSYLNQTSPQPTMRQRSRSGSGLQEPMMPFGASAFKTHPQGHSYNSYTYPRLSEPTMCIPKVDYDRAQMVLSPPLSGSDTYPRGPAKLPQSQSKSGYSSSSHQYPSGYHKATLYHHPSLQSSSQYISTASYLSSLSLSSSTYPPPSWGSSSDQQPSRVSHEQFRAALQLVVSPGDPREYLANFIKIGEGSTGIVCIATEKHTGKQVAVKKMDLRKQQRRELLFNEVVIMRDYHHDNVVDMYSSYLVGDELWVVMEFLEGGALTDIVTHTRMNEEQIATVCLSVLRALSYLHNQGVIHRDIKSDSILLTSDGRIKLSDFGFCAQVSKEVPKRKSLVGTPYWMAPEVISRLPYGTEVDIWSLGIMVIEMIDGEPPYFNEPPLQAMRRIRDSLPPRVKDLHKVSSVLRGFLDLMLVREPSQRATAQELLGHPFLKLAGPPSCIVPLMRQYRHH
# Chain of Serine/threonine-protein kinase PAK 6 (Homo sapiens) (Q9NQU5 whole entry, looked up): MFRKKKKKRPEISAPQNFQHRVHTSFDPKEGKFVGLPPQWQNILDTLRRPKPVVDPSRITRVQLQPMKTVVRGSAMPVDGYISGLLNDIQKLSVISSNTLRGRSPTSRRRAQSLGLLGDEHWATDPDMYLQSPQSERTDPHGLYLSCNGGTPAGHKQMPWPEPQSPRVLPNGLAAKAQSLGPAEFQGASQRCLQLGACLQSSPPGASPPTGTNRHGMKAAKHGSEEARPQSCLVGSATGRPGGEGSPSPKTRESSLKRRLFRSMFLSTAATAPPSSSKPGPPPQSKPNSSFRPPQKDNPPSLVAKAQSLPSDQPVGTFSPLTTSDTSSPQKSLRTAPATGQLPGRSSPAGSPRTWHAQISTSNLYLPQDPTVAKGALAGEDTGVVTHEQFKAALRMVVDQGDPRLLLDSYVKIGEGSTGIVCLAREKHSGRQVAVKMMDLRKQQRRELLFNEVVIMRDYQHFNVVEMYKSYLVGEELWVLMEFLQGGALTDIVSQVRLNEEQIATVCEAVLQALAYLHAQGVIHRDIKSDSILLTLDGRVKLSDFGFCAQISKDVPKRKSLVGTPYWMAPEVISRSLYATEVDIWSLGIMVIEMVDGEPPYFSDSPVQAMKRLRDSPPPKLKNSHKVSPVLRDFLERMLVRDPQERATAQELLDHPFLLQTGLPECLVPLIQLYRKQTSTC
# Chain of Serine/threonine-protein kinase PAK 3 (Homo sapiens) (O75914 whole entry, looked up): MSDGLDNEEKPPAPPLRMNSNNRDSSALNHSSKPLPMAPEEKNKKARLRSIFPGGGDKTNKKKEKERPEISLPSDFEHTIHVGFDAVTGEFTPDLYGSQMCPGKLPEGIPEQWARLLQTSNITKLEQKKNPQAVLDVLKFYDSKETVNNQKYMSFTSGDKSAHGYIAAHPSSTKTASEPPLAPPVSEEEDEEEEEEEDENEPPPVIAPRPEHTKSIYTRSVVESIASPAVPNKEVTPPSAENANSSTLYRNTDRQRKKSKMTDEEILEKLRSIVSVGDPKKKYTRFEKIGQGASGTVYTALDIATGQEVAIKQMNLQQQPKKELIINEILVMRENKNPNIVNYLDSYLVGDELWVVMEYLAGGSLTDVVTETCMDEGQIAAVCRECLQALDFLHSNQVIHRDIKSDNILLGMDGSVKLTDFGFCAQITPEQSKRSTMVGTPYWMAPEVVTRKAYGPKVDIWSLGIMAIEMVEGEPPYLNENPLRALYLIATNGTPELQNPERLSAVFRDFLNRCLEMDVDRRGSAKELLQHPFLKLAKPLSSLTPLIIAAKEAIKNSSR
# Chain of Serine/threonine-protein kinase PAK 2 (Homo sapiens) (Q13177 whole entry): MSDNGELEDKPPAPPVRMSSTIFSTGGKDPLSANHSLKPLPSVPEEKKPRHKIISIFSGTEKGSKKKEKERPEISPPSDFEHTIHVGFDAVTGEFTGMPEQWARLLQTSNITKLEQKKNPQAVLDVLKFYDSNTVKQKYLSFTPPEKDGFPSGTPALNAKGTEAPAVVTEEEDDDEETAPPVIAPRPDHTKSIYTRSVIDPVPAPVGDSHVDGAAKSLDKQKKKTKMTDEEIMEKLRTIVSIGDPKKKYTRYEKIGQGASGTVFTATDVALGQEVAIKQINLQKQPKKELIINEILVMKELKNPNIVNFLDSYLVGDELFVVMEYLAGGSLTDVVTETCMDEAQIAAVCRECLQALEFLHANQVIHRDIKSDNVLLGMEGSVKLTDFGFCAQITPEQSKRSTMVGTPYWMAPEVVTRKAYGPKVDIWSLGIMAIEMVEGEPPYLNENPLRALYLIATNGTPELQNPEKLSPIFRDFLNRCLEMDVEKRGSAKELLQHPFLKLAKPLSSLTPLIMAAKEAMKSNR
# Chain of Serine/threonine-protein kinase 26 (Homo sapiens) (Q9P289 2-416 limits assumed): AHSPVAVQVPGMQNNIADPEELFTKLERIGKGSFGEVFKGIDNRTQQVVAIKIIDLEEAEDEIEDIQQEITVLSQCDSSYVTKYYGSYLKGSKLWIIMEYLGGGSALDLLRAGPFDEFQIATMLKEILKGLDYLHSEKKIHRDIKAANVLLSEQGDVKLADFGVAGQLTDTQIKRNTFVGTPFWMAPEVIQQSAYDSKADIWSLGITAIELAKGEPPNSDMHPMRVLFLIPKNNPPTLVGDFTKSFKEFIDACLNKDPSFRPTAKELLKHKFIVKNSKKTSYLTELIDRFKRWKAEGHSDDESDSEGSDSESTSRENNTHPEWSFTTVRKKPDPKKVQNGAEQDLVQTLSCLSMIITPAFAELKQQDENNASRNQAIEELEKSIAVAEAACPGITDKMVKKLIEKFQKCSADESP
# Chain of Serine/threonine-protein kinase PAK 1 (Homo sapiens) (Q13153 whole entry): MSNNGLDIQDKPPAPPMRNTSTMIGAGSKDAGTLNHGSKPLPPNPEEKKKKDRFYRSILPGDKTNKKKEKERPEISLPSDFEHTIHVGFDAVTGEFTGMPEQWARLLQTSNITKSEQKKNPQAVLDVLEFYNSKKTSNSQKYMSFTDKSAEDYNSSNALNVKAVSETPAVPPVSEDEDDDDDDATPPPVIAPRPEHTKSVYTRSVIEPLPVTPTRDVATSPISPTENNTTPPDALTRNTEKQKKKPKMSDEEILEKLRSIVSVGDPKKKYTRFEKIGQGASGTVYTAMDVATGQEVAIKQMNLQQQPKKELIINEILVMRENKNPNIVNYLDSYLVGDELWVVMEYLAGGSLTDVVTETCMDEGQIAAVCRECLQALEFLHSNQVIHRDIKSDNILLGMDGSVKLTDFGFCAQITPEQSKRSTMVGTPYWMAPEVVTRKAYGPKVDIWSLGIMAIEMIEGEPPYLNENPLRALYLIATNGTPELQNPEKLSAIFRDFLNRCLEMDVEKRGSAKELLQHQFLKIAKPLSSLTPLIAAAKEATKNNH
SMILES,inhibition [1],inhibition [2],inhibition [3],inhibition [4],inhibition [5],inhibition [6],inhibition [7],inhibition [8],inhibition [9],inhibition [10],inhibition [11],inhibition [12],inhibition [13],inhibition [14],inhibition [15],inhibition [16],inhibition [17],inhibition [18],inhibition [19],inhibition [20]
CS(=O)(=O)CCNCc1ccc(-c2ccc3ncnc(Nc4ccc(OCc5ccccc5)cc4)c3c2)o1,1.34%,6.85%,5.65%,0.34%,-0.94%,3.86%,3.33%,3.91%,2.57%,-3.53%,-0.08%,2.13%,3.38%,4.24%,5.36%,2.42%,4.54%,3.95%,5.12%,1.78%
Cc1cc(O)cc(C)c1/C=C/c1cncc(C(=O)OC(C)(C)C)c1,2.31%,5.41%,2.7%,-0.11%,0.96%,2.25%,2.76%,0.52%,4.26%,2.02%,-0.98%,4.42%,21.6%,7.59%,35%,9.08%,46%,11.7%,52.5%,1.3%
O=C1Nc2ccccc2/C1=C1\CCc2cc(O)ccc21,-7.51%,7.55%,7.72%,2.86%,3.05%,5.7%,6.44%,0.23%,1.47%,-1.41%,-3.1%,1.09%,9.2%,5.59%,15%,4.89%,15.4%,5.53%,12.8%,4.27%
NC(=O)c1ccc2c(-c3ccnc(NCCCO)n3)c(-c3ccc(F)cc3)nn2c1,-2.28%,7.12%,6.41%,2.25%,2.24%,4.61%,4.88%,0.64%,-4.27%,5.26%,-5.05%,4.7%,7.28%,6.27%,8.34%,3.9%,10.1%,5.67%,10.2%,2.91%
COc1ccc2ncn(-c3cc(O[C@H](C)c4ccccc4C(F)(F)F)c(C(N)=O)s3)c2c1,13.1%,-0.34%,2.49%,-1.58%,-0.3%,-2.52%,0.02%,-6.5%,-1.3%,-7.06%,-8.65%,-0.4%,-1.92%,-0.02%,2.03%,0.8%,1.91%,-0.3%,2.05%,0.03%
COc1cc(N2CCN(C(C)C)CC2)ccc1Nc1nc(Nc2cccc3ncccc23)c2cc[nH]c2n1,1.78%,0.3%,-1.25%,0.87%,-0.27%,-1.68%,-0.48%,-2.43%,-1.65%,1.57%,-4.19%,0.09%,0.59%,2.17%,3.86%,2.31%,3.99%,1.61%,3.51%,1.61%
c1ccc(-c2n[nH]cc2-c2ccnc(-c3ccc(OCCn4ccnc4)cc3)c2)nc1,3.16%,1.76%,3.78%,-0.68%,0.37%,-0.22%,-2.41%,-0.74%,4.05%,-3.76%,-6.97%,23.1%,71.2%,46.9%,88.1%,43.8%,87.2%,25.9%,73.4%,3%
CC1=C(C(=O)Nc2ccc3[nH]nc(C)c3c2)C(c2ccc(C(F)(F)F)cc2)CC(=O)N1 (stereo not given),-2.31%,4.1%,3.72%,1.78%,1.55%,2.35%,2.95%,10.3%,-2.13%,-0.15%,6.01%,2.57%,3.48%,4.06%,4.03%,1.49%,4.65%,4.49%,3.3%,3.82%
c1cnn2ncc(-c3ccnc(NCCCN4CCOCC4)n3)c2c1,-2.39%,6.37%,4.03%,1.39%,0.34%,3.11%,3.78%,2.65%,1.01%,-0.41%,-5.92%,1.77%,1.98%,3.45%,3.75%,1.48%,0.71%,3.41%,2.1%,2.37%
CC1(C)CC(n2cnc(-c3ccc(F)cc3)c2-c2ccnc(N)n2)CC(C)(C)N1,-4.55%,0.1%,2.11%,-0.56%,0.36%,0.33%,0.79%,4.67%,0.79%,1.59%,-4.18%,1.94%,2.09%,0.18%,0.59%,2.43%,0.27%,0.65%,0.31%,1.92%
COc1cccc(Nc2nccc(-c3cnn4ncccc34)n2)c1,3.21%,2.05%,2.16%,1%,2.62%,1.1%,1.63%,8.25%,5.51%,1.43%,5.36%,5.54%,23.1%,8.68%,41.2%,8.35%,45%,9.38%,46.5%,3.94%
O=C(O[C@H]1CN[C@H](C#Cc2cc3ncnc(Nc4ccc5c(cnn5Cc5ccccc5)c4)c3s2)C1)N1CCOCC1,2.02%,2.28%,0.73%,-1.9%,-1.35%,-0.09%,0.69%,-0.12%,-1.71%,3.43%,0.8%,0.73%,0.29%,-0.26%,1.3%,2.14%,-0.2%,0.53%,0.83%,-1.97%
CN1CCC(C(=O)Nc2n[nH]c3nc(-c4ccc(O)cc4)c(Br)cc23)CC1,21.2% and 19.8%,7.92% and -0.37%,5.42% and 3.31%,0.62% and -0.51%,1.42% and -0.53%,4.2% and 1.97%,5.02% and 1.71%,-5.26%,-8.73% and 0.52%,-2.46% and -9.85%,-4.52%,2.77% and -0.12%,13.4% and 6.5%,4.9% and 3.81%,15.7% and 13.9%,1.55% and 2.92%,13.9% and 9.89%,3.16% and 3.78%,17.1% and 15.7%,2.49% and 2.76%
FC(F)(F)CNc1nccc(-c2cnn3ncccc23)n1,-0.52%,0.97%,6.19%,0.24%,-0.87%,4.27%,3.14%,1.55%,1.35%,-2.63%,-2.36%,6.33%,1.46%,2.61%,2.38%,0.25%,0.76%,1.08%,1.59%,0.06%
N#Cc1ccc2c(-c3ccnc(NC4CC4)n3)c(-c3ccc(F)cc3)nn2c1,-1.31%,-1.35%,7.43%,0.74%,0.16%,1.37%,2.53%,1.73%,3.22%,-5.39%,-2.35%,-0.39%,0.55%,-0.57%,3.93%,-0.71%,3.61%,0.81%,4.72%,-0.18%
O=C(O[C@H]1CN[C@H](C#Cc2cc3ncnc(Nc4ccc(OCc5cccc(F)c5)c(Cl)c4)c3s2)C1)N1CCOCC1,-0.1%,8.7%,7.32%,1.91%,2.46%,6.61%,6.74%,6.46%,0.44%,-7.35%,-5.21%,0.66%,4.53%,3.67%,5.92%,2.25%,4.53%,3.47%,2.92%,4.04%
CCOc1ccc2c(-c3ccnc(Nc4cc(OC)cc(C(F)(F)F)c4)n3)cnn2n1,1.8%,2.05%,0.59%,-0.62%,0.03%,-0.15%,-0.09%,0.09%,8.65%,-8.96%,3.48%,0.14%,4.02%,0.25%,6.23%,2.11%,7.2%,1.15%,6.33%,0.17%
CC(C)c1ccc(-c2cc(-c3c[nH]nc3-c3ccccn3)ccn2)cc1,3.31%,1.09%,-1.39%,0.93%,-0.21%,-0.3%,0.21%,-1.29%,-0.36%,2.8%,-0.86%,2.44%,17.2%,7.55%,40.1%,5.28%,38.5%,3.86%,21.4%,1.9%
NS(=O)(=O)c1ccc(N/N=C2\C(=O)Nc3ccc(C(=O)NCc4ccncc4)cc32)cc1,6.51%,4.25%,4.68%,2.01%,2.49%,4.5%,4.65%,9.16%,11.3%,-4.52%,12.5%,0.9%,10%,2.55%,15%,1.51%,13.2%,1.73%,11.6%,2.6%
CN(C)CCNC(=O)Nc1ccc(N(C)c2ccnc(Nc3ccc(CS(C)(=O)=O)cc3)n2)cc1,-2.49%,4.61%,9.49%,1.79%,2.9%,3.73%,4.29%,1.15%,6.27%,-1.56%,-1.22%,2.92%,10.2%,5.45%,12.3%,4.48%,15.1%,5.59%,17.4%,4.39%
COc1c(C(N)=O)cc(-c2ccc(Cl)cc2)cc1-c1ccc(S(N)(=O)=O)cc1,1.45%,6.68%,12.1%,2.72%,2.55%,4.51%,7.97%,6.72%,3.56%,-7.76%,-4.53%,2.38%,3.7%,3.77%,5.78%,1.02%,1.14%,3.13%,5.89%,3.24%
CCCNc1cccc(-n2ncc3c(N/N=C/c4ccncc4)ncnc32)c1,-1.3%,-0.99%,-0.69%,0.12%,-0.31%,1.59%,1.61%,8.4%,5.05%,16.9%,2.09%,27.1%,77.2%,37.5%,86%,36.8%,85.8%,35.7%,83.8%,37.5%
CN1CCC(n2cnc(-c3ccc(F)cc3)c2-c2ccnc(NCCO)n2)CC1,1.34%,5.86%,7.1%,2.03%,2.52%,3.99%,3.76%,0.7%,1.35%,3.38%,-2.04%,2.22%,5.59%,3.64%,6.05%,0.67%,7.5%,5.69%,4.05%,3.06%
Cc1nnc(-c2cccc(-c3ccc(C(=O)NCC4CC4)cc3)c2)o1,0.39%,9.41%,10.5%,2.54%,3.86%,7.07%,5.35%,4.12%,2.3%,4.58%,-1.37%,4.38%,4.87%,4.09%,6.67%,2.13%,5.6%,4.31%,5.92%,4.43%
COc1cccc(-n2ncc3c(N/N=C/c4ccc(C(=O)NCCN(C)C)cc4)ncnc32)c1,0.63%,7.17%,5.32%,1.01%,1.56%,2.69%,3.69%,12.8%,7.55%,1.68%,12.9%,92.1%,94.7%,93.9%,95%,92.3%,95.5%,94.2%,95.4%,84.6%
Nc1nccc(-c2c(-c3ccc(F)cc3)ncn2C2CCNCC2)n1,5.19% and 1.66%,-3.53% and -3.93%,-2.75% and -0.14%,-3.09% and 0.25%,-2.02% and 1.56%,-4.58% and -1.23%,-3.86% and -0.28%,-9.21% and 0.56%,-3.77% and 2.85%,-8.03% and 2.08%,-8.13% and -0.6%,-2.24% and 1.83%,-1.66% and 0.75%,-1.77% and 0.86%,3.78% and 0.72%,-2.76% and 1.38%,4.44% and 1.12%,-0.74% and -0.69%,4.57% and 2.57%,-3.43% and 2.15%
